# Many of the other results were omitted from the sample, so hits are more common in it than they were.
# ROCK2 inh: blocks human Rho kinase 2 activity | inhibition, % at 6 µM | 0.35% of 60,000 active | purified ROCK2, Kinase-Glo ATP depletion luminescence | AID 604 | O75116;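 active means inhibition above the screen-wide mean inhibition plus 3 SD, cut at about 18% in these data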;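 further: plate controls were DMSO wells for no effect and Y-27632 control wells after no-enzyme background subtraction for full effect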
# PKA kinase inh: PKA (human) kinase inhibition. P17612. PKA Kemptide phosphorylation, Kinase-Glo ATP luminescence. inhibition, % at 6 µM. 0.1% of 65,000 active. AID 524;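 active means inhibition above the screen-wide mean inhibition plus 3 SD, cut at about 21% in these data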
# hDAT+cocaine: changed human dopamine transporter uptake under cocaine IC80 | 1.3% of 110,000 active | Q01959 | B-score at 10 µM | LLC-PK1 hDAT cells, [14C]-dopamine uptake with cocaine IC80; actives deviate in either direction;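 active means Z score or B-score, a plate-position-corrected score, falls beyond the plate's 99.7% confidence bounds, in either direction; inactive means both scores lie inside the 99.7% bounds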;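 further: scored against the spread of the other compound wells on the same plate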
# Target sequence (Q01959 whole entry, looked up): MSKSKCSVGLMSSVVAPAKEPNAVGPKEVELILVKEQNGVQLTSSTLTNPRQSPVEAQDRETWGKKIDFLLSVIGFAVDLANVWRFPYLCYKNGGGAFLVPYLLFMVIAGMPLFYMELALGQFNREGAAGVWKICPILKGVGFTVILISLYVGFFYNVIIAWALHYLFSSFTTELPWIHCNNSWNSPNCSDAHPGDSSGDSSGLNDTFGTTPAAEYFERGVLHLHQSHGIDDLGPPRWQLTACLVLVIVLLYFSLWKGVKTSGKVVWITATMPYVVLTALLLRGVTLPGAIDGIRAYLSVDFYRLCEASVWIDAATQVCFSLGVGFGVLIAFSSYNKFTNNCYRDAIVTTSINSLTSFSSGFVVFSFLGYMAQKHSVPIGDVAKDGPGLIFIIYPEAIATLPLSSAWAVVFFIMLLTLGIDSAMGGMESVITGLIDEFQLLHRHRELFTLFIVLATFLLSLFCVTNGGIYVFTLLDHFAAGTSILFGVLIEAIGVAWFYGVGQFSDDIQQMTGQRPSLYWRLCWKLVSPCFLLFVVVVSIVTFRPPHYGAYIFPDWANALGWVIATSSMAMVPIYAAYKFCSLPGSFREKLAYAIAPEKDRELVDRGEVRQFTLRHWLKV
# JNK3 inh: blocks human JNK3 kinase activity; purified JNK3 kinase activity, HTS; inhibition, % at 8 µM; 0.61% of 60,000 active; in the data active means inhibition above about 17%;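 further: 0% = DMSO and 100% = reference inhibitor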
# D1 mod: allosterically modulates the human D1 dopamine receptor | HEK293 D1, CRE-luciferase, dopamine EC30 potentiation; actives deviate in either direction | B-score at 10 µM | 5.9% of 58,000 active | P21728;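 active means luminescence count or its row- and column-corrected plate score outside the 99.7% band of the plate's sample wells, on either side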
# D1 mod confirm: D1 receptor (human) allosteric modulation, confirmed; shares compounds with D1 mod; HEK293 D1 CRE-luciferase, dopamine EC30 potentiation; stronger effect = higher value; luminescence at 10 µM; 88% of 2,200 active;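 active means luminescence in either of two replicates above the same-plate mean plus 3 SD of the low-dose dopamine control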
# D1 ag no DA: secondary test of D1 modulators: activity without dopamine; shares compounds with D1 mod; HEK293 D1 CRE-luciferase, luminescence, no dopamine; stronger effect = higher value; luminescence at 10 µM; 0.8% of 1,900 active; AID 646; in the data active means luminescence above about 3900
# Isoprot counter: isoproterenol response counter-screen activity for D1 modulators; shares compounds with D1 mod; HEK293 D1 CRE-luciferase, isoproterenol EC30 counter-screen; calls only at 10 µM; 63% of 2,200 active;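 active means luminescence in either replicate above plate mean of wells with a partly effective reference agonist dose plus 3 SD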;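 further: isoproterenol raises cAMP through native beta-adrenoceptor Gs so signal bypasses D1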
# * hit, by the source's call; i = inactive; x = no result given; + = active, no number.
SMILES,ROCK2 inh,PKA kinase inh,hDAT+cocaine,JNK3 inh,D1 mod,D1 mod confirm,D1 ag no DA,Isoprot counter
C/C=C/Cn1c(N2CCCCCC2)nc2c1c(=O)[nH]c(=O)n2C,-3.9,-1.1,x,0.1,15.4*,16408*,1784,+
Cc1cc(Oc2ccccc2)nc(N)n1,3.5,-0.5,1.31,2.0,4.01*,9044*,x,+
COC(=O)c1ccc(Oc2cc(C)nc(-n3nc(C)cc3C)n2)cc1,-7.6,-4.1,-0.646,-6.5,7.78*,18884*,1876,+
O=C(CN1CCC(n2nnc3cc(F)ccc32)CC1)Nc1ccc2c(c1)CCC2,-0.9,2.2,0.932,-2.7,-0.863,x,x,x
O=C(c1ccco1)N1CCN(/C(=N/S(=O)(=O)c2cccs2)c2ccccc2Cl)CC1,4.3,3.4,1.39,-0.8,0.822,x,x,x
Cc1nn(Cc2ccccc2)c(=O)n1N(C)c1ncc(C(F)(F)F)cc1Cl,x,x,0.933,x,x,x,x,x
CCOC(=O)c1c(C)c(-c2ccccc2)n(CC(=O)NCCC(C)C)c1C,x,x,0.129,x,x,x,x,x
COc1ccc(CCNC(=O)CSc2ncn[nH]2)cc1,x,x,-2.05,x,x,x,x,x
c1coc(CNc2ncnc3sc4c(c23)CCCCC4)c1,18.5*,9.0,0.749,10.5,11*,11680*,1516,+
O=C(NCCCc1ccccc1)c1cnc2n(c1=O)CCS2,1.5,5.1,0.276,0.8,-0.0359,x,x,x
CNC(=O)C1CC(=O)N(CCCc2ccccc2)C(=Nc2ccccc2)S1 (configuration not stated),x,x,0.101,x,x,x,x,x
FC(F)(F)c1nnc2sc(-c3cccs3)nn12,6.5,1.8,0.473,-6.8,21.9*,10532*,1524,+
C=CCn1c(SCC(=O)N2CCOCC2)nc(O)c(Cc2ccccc2)c1=O,5.0,12.1,-0.425,7.3,-0.224,x,x,x
COc1cc(C(=O)NCCOc2cccc(C)c2)c(Br)c(OC)c1OC,x,x,2.11,x,x,x,x,x
C[C@H]1CCC[C@]2(O[C@H](CCO)C[C@@H](O)[C@@H]2O)O1,x,x,-0.0521,x,x,x,x,x
CCc1nc(SCCO)c2oc3ccccc3c2n1,-5.2,1.7,-0.1,5.2,10.2*,17028*,x,+
COc1ccc(-c2noc(CSc3ccccc3)n2)cc1OC,6.5,9.4,2.12,-2.9,9.38*,8800*,1600,+
COc1ccc(/C=N/NS(=O)(=O)c2ccccc2)cc1OS(=O)(=O)c1ccc(C)cc1,x,x,-0.203,x,x,x,x,x
O=C(O)c1ccccc1C(=O)NCc1ccccc1,x,x,0.572,x,1.53,x,x,x
CCCn1c(N2CCN(CC(=O)c3c(C)n(C)c4ccccc34)CC2)nc2c1c(=O)[nH]c(=O)n2C,1.1,-8.2,2.81*,-8.4,4.43*,12284*,1832,+
C[C@H]1COc2c(C3(N)CC3)c(F)cc3c(=O)c(C(=O)O)cn1c23,x,x,0.00743,x,x,x,x,x
Cc1nc2c(c(=O)n1CC1CCCO1)c1nc3ccccc3nc1n2CCC(C)C (configuration not stated),5.5,6.5,x,2.4,x,x,x,x
Cc1ccc(C(=O)C(OC(=O)CN2C(=O)c3ccccc3C2=O)c2ccccc2)cc1C (configuration not stated),x,x,-0.476,x,x,x,x,x
Nc1nc2c3ccccc3nc(Cc3ccccc3)n2n1,4.2,4.9,-0.935,9.3,15.8*,11064*,1640,+
CCOc1ncccc1C(=O)Oc1ccc2c(c1)OCO2,4.0,12.8,0.678,4.3,3.17*,8328*,2048,+
SMILES,ROCK2 inh,PKA kinase inh,hDAT+cocaine,JNK3 inh,D1 mod,D1 mod confirm,D1 ag no DA,Isoprot counter
COC(C/C=C\[C@H](O)[C@@H](C)OCc1ccccc1)OC,x,x,-0.247,x,x,x,x,x
Cc1ccc2c(c1)c1nc3ccccc3nc1n2CCN1CCOCC1,4.5,7.9,1.36,1.9,7.7*,21896*,1556,+
NC(=O)C1CCN(c2nc(C3CC3)nc3c2nnn3Cc2ccccc2Cl)CC1,x,9.6,-0.0777,x,x,x,x,x
C=CCn1c(SCC(=O)Nc2sc(C)c(C)c2C(=O)OCC)nnc1-c1sc(N)nc1C,6.5,4.1,-0.146,8.6,2.71*,10116*,1640,i
CCOc1ccc(-c2noc(CCC(=O)NC)n2)cc1OCC,4.5,6.9,-0.486,1.5,12.5*,19240*,1568,+
COc1ccc(-c2nnc(SCc3ccccc3F)o2)cc1OC,2.4,3.5,-1.01,1.9,11.7*,22288*,1720,+
O=C(Cc1ccccc1)Nc1nonc1NC(=O)c1ccccc1,1.3,5.4,-0.206,-2.7,4.08*,8752*,1296,+
COc1ccc2cc3cc(C(=O)NCc4ccco4)oc3nc2c1,x,x,0.199,x,x,x,x,x
O=C(COC(=O)c1ccccc1OCc1ccc(Cl)cc1)NC1CC1,x,x,0.919,x,x,x,x,x
O=c1c2ccccc2c2ccccc2c(=O)n1Cc1cccnc1,5.9,11.7,-0.429,-4.2,2.78*,7060,1648,i
COc1ccc(OC)c(/C=N/c2oc(-c3ccco3)c(-c3ccco3)c2C#N)c1,2.7,-1.0,-1.78,0.5,9.5*,16404*,1712,i
CN=C1SC(CC(=O)Nc2sc(C)c(C)c2C(=O)OC)C(=O)N1C (configuration not stated),1.2,7.7,-0.131,0.9,3.44*,8820*,1856,+
CCOC(=O)c1c(N)c(C#N)c2n1CCCC2,x,x,-0.973,x,x,x,x,x
Clc1ccc(Cc2nc(-c3cccnc3)no2)cc1,x,x,-0.554,x,x,x,x,x
C[C@@H](C(=O)N1CCNCC1)n1cc(CCCN=C(N)N)nn1,x,x,-0.151,x,x,x,x,x
O=C1CCCc2c1cc(-c1ccccc1)n2-c1ccccc1,x,x,0.233,x,x,x,x,x
O=C(O)C[C@H]1c2cc(F)ccc2S(=O)(=O)N1C1CCCCC1,x,x,-0.0207,x,x,x,x,x
CCCOC(=O)c1ccc(Nc2cc(C)nc3ncnn23)cc1,6.3,-0.5,0.813,-1.5,-1.73,x,x,x
CCCCCn1c(NCc2ccco2)nc2ccccc21,-0.4,-7.0,0.888,1.3,6.3*,12176*,1460,i
Cc1cc(C)n(C(=O)c2ccc(S(=O)(=O)N3CCOCC3)cc2)n1,x,x,-1.1,x,x,x,x,x
Cc1ccc(OCCN2C(=O)OC(C)(C)C2(C)O)cc1 (configuration not stated),4.8,3.4,-0.212,2.4,5.52*,7404*,1572,i
Cn1c(=O)cc(SCC(=O)Nc2ccccn2)c2ccccc21,0.8,6.7,0.162,10.2,0.859,x,x,x
O=[N+]([O-])c1cc(-c2csc(NC(CO)c3nc4ccccc4n3CCOCCO)n2)ccc1Cl (configuration not stated),x,x,1.01,x,x,x,x,x
Nc1nc(N)nc(-c2ccccc2O)n1,x,x,0.262,x,x,x,x,x

# Source: PubChem BioAssay (several laboratories)
